Eya2 inh: Eya2 (human) phosphatase inhibition. recombinant Eya2, OMFP fluorescence dephosphorylation (OMFP is methylfluorescein phosphate). O00167. actives 0.006% (n = 330,000). Potency, µM (titrated, usually from 76.9 µM), inactives show at the highest dose activity, negative = inhibition, most hits filed as inhibitors. AID 488837; also: potency is read from the fitted curve at half-maximal effect
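Eya2 (0.2 uM) preincubated 10 min at ambient with compound, then OMFP substrate added at 50 uM; 10 min reaction in 50 mM HEPES pH 7.5, 50 mM NaCl, 5 uM MgCl2, 0.05% BSA, 1 mM DTT. Fluorescence read at Ex 485/Em 525 nm.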
TrxR1 substrate: rat thioredoxin reductase 1 substrate activity; purified TrxR1 substrate turnover, NADPH consumption readout; Potency, µM (titrated, usually from 114 µM), for inactives: top-dose activity change, negative = substrate turnover; actives 0.01% (n = 390,000); also: potency is read from the fitted curve at half-maximal effect; nearly all actives have a fitted effect of over 50% in size
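Rat TrxR1, dispensed at 90 nM, was prereduced with 400 uM NADPH (final) for 5 min at ~22 deg C, then incubated with compound 15 min before 400 uM selenite. A first-read NADPH fluorescence drop versus no-compound background flagged substrates.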
FBPA coupling cs: inhibits coupling enzyme system, counter-screen for aldolase hits; activity change, negative = inhibition, % at 58.2 µM, hits read low; actives 0.67% (n = 290,000); coupling enzyme system counterscreen, AmpLite Red fluorescence; in the data active = activity change below about -30%
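Counterscreen lacking aldolase: glyceraldehyde-3-phosphate coupling-enzyme reagent preincubated 10 min at RT with compound (at 57.5 uM final), then substrate/coupling system with AmpLite Red added; fluorescence read at 525/598 nm after 20 min RT.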
mIDH1 inhibitor: blocks human mutant IDH1 R132H enzyme. Potency, µM (highest dose often 76.6 µM), for the others: top-dose activity change, negative = inhibition, hits mostly inhibitors. actives 0.093% (n = 390,000). IDH1-R132H enzyme, NADPH consumption, diaphorase/resazurin fluorescence. AID 602179; also: potency is read from the fitted curve at half-maximal effect; nearly all actives have a fitted effect of over 65% in size
Target sequence (O75874 whole entry R132H, stated change not applied): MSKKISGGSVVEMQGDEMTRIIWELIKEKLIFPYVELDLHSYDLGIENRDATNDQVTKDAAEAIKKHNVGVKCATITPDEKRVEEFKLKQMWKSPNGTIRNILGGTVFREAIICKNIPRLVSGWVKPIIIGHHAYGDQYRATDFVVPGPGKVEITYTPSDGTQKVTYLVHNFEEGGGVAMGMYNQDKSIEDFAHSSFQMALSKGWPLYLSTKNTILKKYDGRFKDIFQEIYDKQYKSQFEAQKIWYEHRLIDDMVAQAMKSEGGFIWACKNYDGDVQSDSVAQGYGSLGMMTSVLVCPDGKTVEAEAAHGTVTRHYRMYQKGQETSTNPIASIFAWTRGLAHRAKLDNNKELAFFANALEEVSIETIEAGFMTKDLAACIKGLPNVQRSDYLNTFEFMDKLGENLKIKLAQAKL
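IDH1-R132H (0.5 ug/mL dispensed) in pH 7.5 Tris buffer was preincubated 30 min with compound, then given a substrate mix of 0.016 mM NADPH and 2 mM alpha-KG for 80 min at room temperature; remaining NADPH was read by diaphorase/resazurin fluorescence.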
rTrxR1 inhibitor: rat TrxR1 inhibition | recombinant rTrxR1, NADPH fluorescence consumption, selenite substrate | Potency, µM (highest dose often 114 µM), for inactives: top-dose activity change, negative = inhibition, usual class: inhibitors | actives 1% (n = 390,000); also: potency is read from the fitted curve at half-maximal effect; nearly all actives have a fitted effect of over 65% in size
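Rat TrxR1 (90 nM in the dispensed reagent) was pre-reduced with 400 uM NADPH for 5 min at room temperature, then incubated with compound for 15 min. After 400 uM selenite was added, NADPH fluorescence (Ex 340/Em 450 nm) was followed for 8 min.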
* hit, by the source's call; u = inconclusive; x = no result shown; ! = not active in a repeat; [ ] = dose if it differs, or a comment. This is a sample that favours compounds with a hit; in the whole collection about 1.5% have one here. Unless noted, calls follow the shape of the dose curve; as a rule, active = well fitted curve in the direction sought with a large enough effect; inconclusive = small, poorly fitted or top-dose-only effect, or another doubt; inactive = no such curve, though single readings can be large; an effect the other way counts as inactive or inconclusive. % is scaled to controls: 0 for no effect and ±100 for the full control effect.

SMILES | Eya2 inh | TrxR1 substrate | FBPA coupling cs | mIDH1 inhibitor | rTrxR1 inhibitor
Cc1ccc(S(=O)(=O)/N=C2\C=C(NS(=O)(=O)c3ccccc3)C(=O)c3ccccc32)c(C)c1 | x | -2.1% | x | 6.0% | -15.8%
CC(C)ON([C@@H](C(=O)NO)C(C)C)S(=O)(=O)c1ccc(-c2ccccc2)cc1 | 0.0% | -5.2%[57.1 µM] | x | x | 0.2%[57.1 µM]
C=CCn1c(SCC(=O)NCC2CCCO2)nc2scc(-c3ccccc3)c2c1=O (centres undefined) | -21.9% | 2.9% | 1.1 | 4.5% | 7.0%
Cc1ccccc1NCc1ccccc1O | 1.8% | -6.7% | -32.9* | 2.4% | 6.0%[57.1 µM]
CCN(CC)c1ccc(/C=C2\SC(=O)N(C(C)C)C2=O)o1 | 19.7% | -19.4%[57.1 µM] | -24.9 | 4.3% | 3.98µM*
c1ccc2c(c1)SCc1c-2[nH]c2ccccc12 | x | x | -8.8 | x | x
CCOC(=O)CSc1nc2cc(OC)c(OC)cc2cc1C#N | x | 2.5% | x | x | 20.1%
Cc1ccc(Sc2ccc([N+](=O)[O-])cc2[N+](=O)[O-])nc1 | 3.3% | -2.7%[57.1 µM] | -7.0 | 14.1% | -39.5%
Nc1cccnc1Sc1cccc(Cl)c1 | -4.6% | 19.2% | 3.2 | 11.2% | 10µM*
Cn1c(=O)c(-c2cc(F)cc(F)c2)nc2cnc(N3CCNCC3)nc21 | x | x | 2.0 | x | x
C=C(CC)C(=O)c1ccc(OCC(=O)O)c(Cl)c1Cl | -2.6% | 6.4% | 12.3 | u | 39.8µM*
Cc1cc(Cn2cnc3c(cnn3C(C)(C)C)c2=O)ccc1F | x | 1.0% | x | x | 13.3%
COc1ccccc1C1=NC(c2ccccc2)CN1c1ccccc1 (centres undefined) | -10.8% | 68.5% | -0.7 | 15.7% | 22.4µM*
CCOC(=O)c1ccc(-n2c(CCC(=O)O)ccc2-c2cccs2)cc1 | -2.2% | -5.5%[57.1 µM] | 14.8 | -0.5% | u
Cc1ccc(-c2csc(NC(=O)c3ccc(Br)cc3)c2C(=O)O)cc1 | 2.6% | -12.4% | -30.1* | 21.3% | -17.7%
O=C1C2C3C=CC(O3)C2C(=O)N1CC(O)c1ccccc1 (centres undefined) | -8.9% | 5.3% | -0.5 | 7.1% | 50.1µM*
O=C(COc1ccccc1)N(Cc1cccnc1)c1nc2ccc(F)cc2s1 | x | -4.0%[57.1 µM] | x | 13.2% | 0.1%[57.1 µM]
O=C(O)c1cccc(-n2cccc2/C=C/[N+](=O)[O-])c1 | 16.6% | 5.6% | -9.1 | 8.0% | 10µM*
Oc1ccc(COC2CCN(Cc3ccccc3)C2)c2cccnc12 (centres undefined) | 4.6% | x | x | x | x
CCOc1ccc(C=Nc2ccc(/C=C/c3ccnc4ccccc34)cc2)cc1OCC | x | -6.4% | x | x | 6.5%
Cc1nc2ccc(NC(=S)NC3CCCCC3)cc2nc1C | 1.5% | 0.7% | -34.6* | -3.9% | u
CCOC(=O)c1sc2nc(C3CC3)cc(-c3ccc(F)cc3)c2c1N | 6.6% | 41.4% | 3.5 | 3.5% | 32.5%
COc1ccc2nc3c(cc2c1)Cc1ccccc1-3 | x | x | -24.7 | x | x
NC(N)=NCCC[C@H](NC(=O)[C@H](Cc1ccccc1)NC(=O)[C@@H]1CCCN1C(=O)[C@H](CO)NC(=O)[C@H](Cc1ccccc1)NC(=O)CNC(=O)[C@@H]1CCCN1C(=O)[C@@H]1CCCN1C(=O)[C@@H](N)CCCN=C(N)N)C(=O)O | x | x | 2.1 | x | x
Cc1ccc(N(CN2C(=O)C3CC=CCC3C2=O)C(=O)c2ccco2)cc1Cl (centres undefined) | 18.0% | 6.4% | -1.8 | 5.4% | 14.1µM*
SMILES | Eya2 inh | TrxR1 substrate | FBPA coupling cs | mIDH1 inhibitor | rTrxR1 inhibitor
CCOC(=O)N(C)OC(=O)Nc1ccc(Cl)c(Cl)c1 | -5.2% | 6.6%[57.1 µM] | -0.2 | 5.0% | 15.8µM*
CC(=O)c1ccc(OCc2cc(C(=O)N3CC[C@@H]4CCCC[C@H]4C3)no2)cc1 | -10.9% | -13.5% | -1.1 | 4.2% | 25.1µM*
CCOC(=O)N1C(=O)[C@@](CC)(c2ccccc2)N1C(=O)OCC | 11.9% | -8.9% | 1.7 | -7.7%[38.3 µM] | 2.24µM*
O=S(=O)(c1ccccc1)c1nc(-c2ccc(F)cc2)oc1N1CCCCCC1 | x | -3.5% | x | -6.9% | 15.7%
COc1cc(C(=O)CCN2CCC(c3ccccc3)C2)cc(OC)c1OC (centres undefined) | -6.8% | -7.4% | 0.4 | 2.8% | 0.501µM*
O=C(CCNc1ccc(F)cc1)c1cccc([N+](=O)[O-])c1 | 14.8% | 4.7% | -1.0 | 9.5% | 3.55µM*
Cc1ccccc1N=C1Nc2ccc(Cl)cc2N[C@]12C[C@H]1CCCC(=O)N3CC[C@@H](C2)[C@@H]13 | x | 2.9% | x | x | 9.2%
O=C1C(Cl)=C(N2CCC(C(=O)O)CC2)C(=O)c2ccccc21 | 5.4% | -0.5% | -28.5 | 17.6% | 1.12µM*

Screens from PubChem.
